# Results from PubChem BioAssay (NCATS).
# Results filed as inconclusive are left out. Values without a mark were called inactive. Calls follow the shape of the dose curve; as a rule, active = well fitted cell-killing curve with a large enough effect; inconclusive = small, poorly fitted or top-dose-only effect, or effect the other way; inactive = flat fitted curve, though single readings scatter.
# Assay: MultiTox-Fluor Cytotoxicity Assay - LYMP1-001 - Dead Cells (AID 946);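 also: cells exposed to compound for 16 h; 0% = DMSO and 100% = tetraoctylammonium bromide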
# Conditions: LYMP1-001 lymphoblastoid cells, dead-cell protease fluorescence; series mostly up to 92.2 µM; cytotoxicity (dead cells): at the top concentration
# From the text: NIH Chemical Genomics Center [NCGC]
# NIH Molecular Libraries Screening Centers Network [MLSCN]
# National Institutes of Environmental Health Sciences [NIEHS]
# National Toxicology Program [NTP]
# We have developed a 1536-well cell-based assay for quantitative high throughput screening (qHTS) against a number of cell lines to determine in vitro cytotoxicity of small molecules. This particular assay uses a human lymphoblastoid cell line (LYMP1-001) purchased from Coriell Institute for Medical Research.
# NCGC Assay Protocol Summary:
# The MultiTox-Fluor Cytotoxicity Assay (Promega) is a homogeneous method to simultaneously measure the relative number of live and dead cells in culture by detecting changes in cell membrane integrity. There are two fluorogenic peptide substrates in the assay reagent. Viable cells are determined when the cell-permeant substrate (GF-AFC) enters the cell and is cleaved by protease from live cells resulting in liberated fluorophore. This live-cell protease activity restricted to viable cells is proportional to cell number. The dead cells are determined by using fluorogenic cell-impermeant peptide substrate (bis-AAF-R110) which cleaved by dead cell proteases leaking from damaged cell membrane.
# Using the MultiTox-Fluor Cytotoxicity Assay, the relative number of dead cells was measured in the lymphoblastoid cell line with complete culture medium following compound treatment for 16 hours. The assay was performed in opaque black Kalypsys 1536-well plates. In the screen, tetraoctylammonium bromide was used as positive control. Library compounds were measured for their ability to cause acute toxicity in the cell line, as reflected by an increase in dead cell protease activity, in a concentration-dependent manner. Data were normalized to the controls for basal activity (DMSO only) and 100% stimulation (15 uM tetraoctylammonium bromide). AC50 values were determined from concentration-response data modeled with the standard Hill equation.
# qHTS protocol for MultiTox-Fluor Cytotoxicity assay
# [Step] [Parameter] [Value] [Description]
# 1. Reagent; 5 uL; 2500 lymphoblastoid cells/well
# 2. Time; 5 hr; 37 C incubation
# 4. Controls; 23 nL; Tetraoctylammonium bromide 6.4pM to 92 uM
# 5. Time; 16 hr; 37 C incubation
# 6. Reagent; 5 uL; MuliTox-Fluor Assay reagent
# 7. Time; 60 min; Room Temperature
# 8. Detection; dead-cell fluorescence (Ex/Em=485/520); EnVision plate reader
# Keywords: cytotoxicity, lymphoblastoid cell line, fluorescence, NTPHTS, NTPHTS_NCGC, NIEHS, EPA, DSSTox, MLSMR, MLSCN, NIH Roadmap, qHTS, NCGC
row,SMILES,cytotoxicity (dead cells) [%]
1,NNC(N)=S,5.85
2,O=[N+]([O-])c1ccccc1-c1ccccc1,0.299
3,COC(=O)Nc1cccc(OC(=O)Nc2cccc(C)c2)c1,-10.2
4,NC1CCC(CC2CCC(N)CC2)CC1 (stereo not given),5.9
5,OCC(Cl)CCl (stereo not given),-4.53
6,CCCCOC(C)=O,-6.8
7,N#C/C=C/C#N,-16.4
8,c1ccc(NNc2ccccc2)cc1,-25.4
9,ClCC(Cl)CCl,-4.52
10,Nc1ccc(-c2ccc(N)c(Cl)c2)cc1Cl,27.7
11,CCOC(=O)C1OC1(C)c1ccccc1 (stereo not given),-2.37
12,[O-][Cl+2]([O-])O,8.28
13,Nc1ncc([N+](=O)[O-])s1,1.35
14,C=CCCl,-20.7
15,O=[N+]([O-])c1cc(Cl)c(Cl)cc1Cl,-4.89
16,Cc1ccc(N)cc1Cl,-15.7
17,O=[N+]([O-])CCO,8.06
18,C=C(C)CCl,-5.34
19,O=[N+]([O-])/C=C/c1ccccc1,5.7
20,O=C(O)C(Br)CBr (stereo not given),-0.589

row,SMILES,cytotoxicity (dead cells) [%]
1,CC(C)CON=O,-29.7
2,CC(C)OC(=O)Cc1ccccc1,-4.72
3,CC(C)(C)c1ccccc1O,4.23
4,C=CC(=O)OCC(CC)CCCC (stereo not given),1.57
5,CCOP(=O)(OCC)OCC,0.569
6,Clc1cccc(Cl)c1,1.91
7,Cc1ccc([N+](=O)[O-])cc1,-2.32
8,O=C(O)c1cccc(Cl)c1,-6.38
9,Cc1ccc(N)cc1N,-3
10,Nc1cc(Cl)cc(C(=O)O)c1Cl,-7.12
11,CCCBr,-9.77
12,CCCCC(CC)COC(=O)c1ccc(C(=O)OCC(CC)CCCC)c(C(=O)OCC(CC)CCCC)c1 (stereo not given),6.55
13,CCCCC(=O)Cl,-0.76
14,N#C/C(N)=C(/N)C#N,-4.49
15,OCCOCCO,-5.25
16,O=[N+]([O-])c1ccc(Cl)cc1,-5.83
17,Cc1ccc2c(C)cccc2c1,-26
18,CCCCCc1cc(O)cc(O)c1,-12
19,CCCCC#N,-2.63
20,CC(C)(C)OOC(=O)c1ccccc1,-7.91
